Molecules are shown by their SMILES. Records with an inconclusive call do not appear. Some structures have more than one record in an assay (separate samples or runs), and their calls can disagree. Activity calls are given as the source filed them. The call rests on the fitted dose curve.
On the % scale 0 is the no-effect control and ±100 the full control effect; potency means the concentration at half of the fitted maximal effect.

The test is described as follows: p53 small molecule agonists, cell-based qHTS assay with human liver microsomes: qHTS cell viability counter screen (AID 1963579). Further: nearly all actives have a fitted effect of over 45% in size. The settings on record: p53RE-bla HCT-116 viability, ATP luminescence, 16 h, HLM; series mostly up to 66 µM; activity change, negative = cytotoxicity: at the top concentration. An excerpt:
National Center for Advancing Translational Sciences [NCATS]
Division of Preclinical Innovation [DPI]
U.S. Environmental Protection Agency [EPA]
National Institutes of Environmental Health Sciences [NIEHS]
National Toxicology Program [NTP]
U.S. Food and Drug Administration [FDA]
p53, a tumor suppressor protein, is activated following cellular insult, including DNA damage and other cellular stresses. The activation of p53 regulates cell fate by inducing DNA repair, cell cycle arrest, apoptosis, or cellular senescence. The activation of p53, therefore, is a good indicator of DNA damage and other cellular stresses. […] The activation of the reporter gene under culture conditions can be detected by fluorescence intensity. This cell line was used to screen the Tox21 10K compound library in the condition of presence of human liver microsomes and to identify agonists that activate the p53 signaling pathway after in vitro metabolic activation (Ooka et al., Archive of Toxicology 96:1975-1987, 2022).
Tox21 Assay Protocol Summary:
The p53RE-bla cells were dispensed at 4,000cells/3ul/well in 1536-well black-clear bottom plates. After the assay plates were incubated at 37 C, 5% CO2 incubator for 5 hours, 23 nL of compounds dissolved in DMSO, positive controls or DMSO only was transferred to the assay plate. Following compound addition, 3 uL of human liver microsomes (XenoTech, Kansas City, KS) at final concentration of 0.5 mg/mL and 1uL of B-Nicotinamide adenine dinucleotide 2'-phosphate (NADPH) at final concentration of 0.5 mg/mL were transferred to the assay plate. The plates were incubated at 37 C for 16 hours. 1 uL of LiveBLAzer detection mixture was added to each well and the plates were incubated at room temperature in the dark for 2 h. Fluorescence intensity at 460 and 530 nm emission and 405 nm excitation were measured by an Envision plate reader. For cell viability readout that measures cytotoxicity, 4 ul/well of CellTiter-Glo reagent was added into the assay plates using a Flying Reagent Dispenser. After 30 min incubation at room temperature, the luminescence intensity in the plates was measured using a ViewLux plate reader.
In general terms: qHTS replaces the single test concentration by a dilution series.
As for `NC1CCC(CC2CCC(N)CC2)CC1` (stereo not given), the “activity change, negative = cytotoxicity” value was 6.13% (inactive).

On to `CC[C@]1(O)CC[C@H]2[C@@H]3CCC4=CCCC[C@@H]4[C@H]3CC[C@@]21C`, for which the “activity change, negative = cytotoxicity” value was 4.13% [at 30.3 µM] (inactive).

On to `FC(F)OC(F)(F)C(F)Cl` (stereo not given), for which the “activity change, negative = cytotoxicity” value was -11% (inactive).

For the compound `CNC(=O)Oc1cc(C)c(SC)c(C)c1`, the “activity change, negative = cytotoxicity” value was 1.87% (inactive).

Regarding `CN(C)c1ccc(N)cc1`, the Potency is 35.5 µM (active).

Regarding `CNC(=O)Oc1ccccc1C(C)C`, the “activity change, negative = cytotoxicity” value was 0.78% (inactive).

Consider `CCOCn1c(-c2ccc(Cl)cc2)c(C#N)c(Br)c1C(F)(F)F`, for which the Potency is 22.9 µM (active).

Regarding `N#CNC#N`, the “activity change, negative = cytotoxicity” value was 8.77% (inactive).

On to `NNCc1ccccc1`, for which the “activity change, negative = cytotoxicity” value was -1.67% (inactive).

Consider `N#CCCl`, for which the “activity change, negative = cytotoxicity” value is -2.44% (inactive).

`CCOC(=O)COc1ccc(Cl)cc1Cl`: the “activity change, negative = cytotoxicity” value is 1.48% (inactive).

As to `CC(C)(C)c1ccc(CSc2cnn(C(C)(C)C)c(=O)c2Cl)cc1`, the “activity change, negative = cytotoxicity” value is 3.59% (inactive).

On to `Cc1c(Cl)c(=O)oc2cc(OP(=O)(OCCCl)OCCCl)ccc12`, for which the “activity change, negative = cytotoxicity” value is -14% [at 30.3 µM] (inactive).

Turning to `COc1ccc2[nH]cc(CCN(C(C)C)C(C)C)c2c1`, the “activity change, negative = cytotoxicity” value was 32.8% (inactive).

Take `CCC(C)Nc1c([N+](=O)[O-])cc(C(C)(C)C)cc1[N+](=O)[O-]` (stereo not given): the “activity change, negative = cytotoxicity” value was -13.8% (inactive).

Take `CC(CC(C#N)(c1ccccc1)c1ccccc1)N(C)C` (stereo not given): the “activity change, negative = cytotoxicity” value is -1.94% (inactive).

With `CC(C)(C)NCC(O)c1ccccc1Cl` (stereo not given), the “activity change, negative = cytotoxicity” value was 0.506% [at 30.3 µM] (inactive).

On to `O=[N+]([O-])c1ccc(Nc2ccccc2)cc1`, for which the Potency result was “inactive”.

Regarding `CC(C)CC(C)N` (stereo not given), the “activity change, negative = cytotoxicity” value is -9.52% (inactive).

Regarding `COc1cc(Cl)c(OC)cc1Cl`, the “activity change, negative = cytotoxicity” value is 0.46% (inactive).

For the compound `CCOP(=S)(OCC)Oc1ccc(Cl)cc1Cl`, the Potency is 45.8 µM (active).

In the case of `O=[N+]([O-])c1ccc2ccc3cccc4ccc1c2c34`, the “activity change, negative = cytotoxicity” value is 0.429% (inactive).

Take `CC(C)(N)Cc1ccc(Cl)cc1`: the “activity change, negative = cytotoxicity” value is -3.06% [at 30.3 µM] (inactive).

With `Cc1ccc(S(=O)(=O)N[C@@H](CCCCN)C(=O)CCl)cc1`, the “activity change, negative = cytotoxicity” value was 23.1% [at 30.3 µM] (inactive).

As for `COc1cc(CC(C)N)cc(OC)c1OC` (stereo not given), the “activity change, negative = cytotoxicity” value was 11.7% (inactive).

In the case of `Clc1ccccc1N1CCNCC1`, the “activity change, negative = cytotoxicity” value is -14.7% [at 30.3 µM] (inactive).

For `C=CC(=O)OCCN(C)C`, the “activity change, negative = cytotoxicity” value is -1.49% (inactive).

Turning to `CC(=O)[O-].CC(=O)[O-].[Hg+2]`, the Potency is 3.63 µM (active).

As for `COc1cccc([C@@]2(O)CCCC[C@@H]2CN(C)C)c1`, the “activity change, negative = cytotoxicity” value was 7.97% [at 30.3 µM] (inactive).

For the compound `FC(F)C(F)(F)OCC(Cn1cncn1)c1ccc(Cl)cc1Cl` (stereo not given), the “activity change, negative = cytotoxicity” value was -4.13% (inactive).

For the compound `O=C1C(Cl)C(CCl)CN1c1cccc(C(F)(F)F)c1` (stereo not given), the “activity change, negative = cytotoxicity” value is 0.547% (inactive).

For `CC(=O)CN(CC(C)=O)N=O`, the “activity change, negative = cytotoxicity” value was -5.24% (inactive).

As for `C[C@H]1O[C@@H](O[C@H]2[C@@H](O)C[C@H](O[C@H]3[C@@H](O)C[C@H](O[C@H]4CC[C@@]5(C)[C@H](CC[C@@H]6[C@@H]5CC[C@]5(C)[C@@H](C7=CC(=O)OC7)CC[C@]65O)C4)O[C@@H]3C)O[C@@H]2C)C[C@H](O)[C@@H]1O`, the Potency is 46.1 nM (active) and inactive.

In the case of `CCOC1Oc2ccc(OS(C)(=O)=O)cc2C1(C)C` (stereo not given), the “activity change, negative = cytotoxicity” value is -1.02% (inactive).

Take `CCCCNP(N)(N)=S`: the “activity change, negative = cytotoxicity” value was -14% (inactive).

On to `CCOC(=O)COc1cc(-c2nn(C)c(OC(F)F)c2Cl)c(F)cc1Cl`, for which the “activity change, negative = cytotoxicity” value was 3.53% (inactive).

On to `CCOP(=S)(OCC)Oc1ccc(S(C)=O)cc1` (stereo not given), for which the “activity change, negative = cytotoxicity” value was 1.2% (inactive).

`CC(C)=CCOc1c2occc2cc2ccc(=O)oc12`: the “activity change, negative = cytotoxicity” value was 9.93% [at 30.3 µM] (inactive).

Regarding `COc1ccc(C=O)cc1O`, the “activity change, negative = cytotoxicity” value was -15.5% (inactive).

For `Clc1ccc(C(Cl)(Cl)Cl)cc1Cl`, the “activity change, negative = cytotoxicity” value is 1.63% (inactive).

These data come from PubChem BioAssay (Tox21).
